Laboratory results: PubChem BioAssay (EPA / NIEHS)
Records with an inconclusive call do not appear. The source made the active and inactive calls. How the source made its calls, unless noted: active means hit-call score of the fitted dose curve at least 0.9, where 1 is the maximum; inactive means score below 0.9.

Key:
[1] = CCTE_Simmons_MITO_basal_resp_rate: CCTE's HepG2 Seahorse XF Respirometric Screening Assay at Basal Respiratory State, Simmons Lab (AID 2284001); conditions: actives raise or lower the signal
How it was run: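 HepG2 oxygen consumption on Seahorse XF96 after compound injection, 7 concentrations 125 nM–100 uM final, reads every 6 min over 72 min. Triplicate biological replicates; bidirectional fit vs DMSO; fenpyroximate and 2,4-dinitrophenol controls.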

[2] = CCTE_Simmons_MITO_max_resp_rate: CCTE's HepG2 Seahorse XF Respirometric Screening Assay at Maximal Respiratory State [uncoupled], Simmons Lab (AID 2284002); conditions: actives raise or lower the signal
How it was run: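 Maximal respiration in HepG2 cells is recorded as OCR by Seahorse XF following FCCP injection. Compounds span 125 nM–100 uM final; activity is called in either direction against DMSO.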

[3] = CCTE_Simmons_MITO_inhib_resp_rate: CCTE's HepG2 Seahorse XF Respirometric Screening Assay at Inhibited Respiratory State [full ETC block], Simmons Lab (AID 2284006); conditions: actives raise or lower the signal
How it was run: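 Inhibited respiration was taken as HepG2 oxygen consumption after rotenone/antimycin A, which followed test-compound and FCCP injections. Chemicals were tested at seven final concentrations from 125 nM to 100 uM. Activity was fitted bidirectionally relative to DMSO.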

[4] = CCTE_Simmons_MITO_viability: CellTiter-Glo Viability Assessment for CCTE's HepG2 Seahorse XF Respirometric Screening Assay [post-hoc], Simmons Lab (AID 2284007; active means hit-call score of the fitted dose curve at least 0.9, where 1 is the maximum;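 on AC50: cells exposed to chemical for 90 min before the ATP read; actives lower ATP signal relative to DMSO baseline meaning reduced viability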)
How it was run: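 HepG2 cells; test chemical 7 conc. (125 nM–100 uM final) × 90 min; then luminescent ATP detection. DMSO vehicle. Positive control dichlone, 8 conc. from 10 nM to 100 uM final. Loss-of-signal endpoint.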

[5] = CCTE_Shafer_MEA_acute_spike_number: CCTE's Neural Acute Assay for Total Number of Spikes, Shafer Lab (AID 2284008);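 on AC50: curve fitted for decrease in spike count so AC50 reflects inhibitors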
How it was run: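 Cortical neurons from rat, matured to DIV 13 or 15 on microelectrode arrays, are recorded at 37 C before and during 40-min exposure to 0.03-40 uM compound. Wells need >/= 10 active electrodes.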

[6] = CCTE_Shafer_MEA_acute_firing_rate_mean: CCTE's Neural Acute Assay for Mean Firing Rate, Shafer Lab (AID 2284009);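 further: analyzed for loss of signal so actives lower firing rate relative to DMSO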
How it was run: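 Rat primary cortical neurons on 48-well MEA plates, dosed at 0.03-40 uM on DIV 13 or 15; 40 min spontaneous activity recorded at 37 C before and after compound. Spike rate per electrode averaged per well, expressed as percent change from baseline.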

[7] = CCTE_Harrill_HTTr_Viability_MCF7: CCTE's 6-hour Cell Viability Assessment for the High-Throughput Transcriptomics (HTTr) Platform, in MCF-7 cells cultured in DMEM + 10% fetal bovine serum, Harrill Lab (AID 2284010)
How it was run: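 Viability measured through PI dye exclusion by high-content imaging at 6 h post-dosing.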

[8] = CCTE_Harrill_HTTr_Apoptosis_MCF7: CCTE's 6-hour Apoptosis Assessment for the High-Throughput Transcriptomics (HTTr) Platform, in MCF-7 cells cultured in DMEM + 10% fetal bovine serum, Harrill Lab (AID 2284011)
How it was run: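 Cells are dosed with test chemicals at eight concentrations and imaged 6 hours later for caspase-3/7 activity using a green fluorogenic detection reagent. Activity is fitted in both directions against DMSO controls.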

[9] = CCTE_Harrill_HTTr_CellCount_MCF7: CCTE's Cell Proliferation Assessment for the High-Throughput Transcriptomics (HTTr) Platform, Harrill Lab (AID 2284012; active means hit-call score of the fitted dose curve at least 0.9, where 1 is the maximum;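 further: count of Hoechst-stained nuclei per well by high-content imaging in MCF-7 cells; cells exposed to compound for six hours; intended direction is loss of nuclei count meaning fewer cells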)
How it was run: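 Nuclei counting (Hoechst, high content imaging) in MCF-7 after a 6 h treatment at eight concentrations. Activity fitted bidirectionally, DMSO as negative control.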

[10] = target: Nucleoli Translocation, AR (gene 367) (UniProt P10275); assay: UPITT_HCI_U2OS_AR_TIF2_Nucleoli_Antagonist: University of Pittsburgh U2OS Androgen Receptor-Transcriptional Intermediary Factor 2 (AR-TIF2) Antagonism High Content Imaging Assay for Nucleoli Translocation (AID 2283997; active means hit-call score of the fitted dose curve at least 0.9, where 1 is the maximum)
How it was run: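 U2OS cells co-expressing red-fluorescent-tagged human AR and green-fluorescent-tagged TIF2, imaged by high-content microscopy for nucleolar red fluorescence. Antagonist mode against DHT; primary screen at 20 uM final (0.2% DMSO).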

[11] = target: Nucleoli Translocation, AR (gene 367) (UniProt P10275); assay: UPITT_HCI_U2OS_AR_TIF2_Nucleoli_Agonist: University of Pittsburgh U2OS Androgen Receptor-Transcriptional Intermediary Factor 2 (AR-TIF2) Agonism High Content Imaging Assay for Nucleoli Translocation (AID 2283998; active means hit-call score of the fitted dose curve at least 0.9, where 1 is the maximum)
How it was run: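 Red-tagged human androgen receptor co-expressed with GFP-tagged TIF2 serves as the binding reporter. Primary testing used 20 uM final (0.2% DMSO); follow-up dose response covered 0.195 to 50 uM final (0.5% DMSO).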

[12] = system: DIO1 (gene 1733); assay: CCTE_GLTED_hDIO1: CCTE's human Deiodinase 1 (DIO1) Inhibition Assay, Great Lakes Toxicology and Ecology Division (GLTED) Lab (AID 2283987; active means hit-call score of the fitted dose curve at least 0.9, where 1 is the maximum;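 further: isolated human DIO1 enzyme in a cell-free setup rather than cells; enzyme activity read as free iodide liberated from substrate via Sandell-Kolthoff colorimetry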)
How it was run: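 Cell-free hDIO1 assay, triplicate plates. Absorbance of the Sandell-Kolthoff reaction reports enzyme-liberated iodide; iodinated chemicals or nitrite, iron and thiocyanate may interfere.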

[13] = CCTE_Harrill_HTTr_Apoptosis_DMEM_6hr: (Pilot) CCTE's 6-hour Apoptosis Assessment for the High-Throughput Transcriptomics (HTTr) Platform, in MCF-7 cells cultured in DMEM + 10% fetal bovine serum, Harrill Lab (AID 2283981)
How it was run: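 Caspase-3/7 activation read by high content imaging with CellEvent Caspase 3/7 Green in MCF-7 cells (DMEM + 10% FBS), 6 h after dosing; eight-point dilution series. Bidirectional fitting relative to DMSO baseline.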

[14] = CCTE_Harrill_HTTr_Apoptosis_DMEM_12hr: (Pilot) CCTE's 12-hour Apoptosis Assessment for the High-Throughput Transcriptomics (HTTr) Platform, in MCF-7 cells cultured in DMEM + 10% fetal bovine serum, Harrill Lab (AID 2283982)
How it was run: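 MCF-7 cells in DMEM + 10% FBS, exposed 12 h to an eight-point dilution series; caspase-3/7 activation imaged with CellEvent Green. Bidirectional fit versus DMSO.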

[15] = CCTE_Harrill_HTTr_Apoptosis_DMEM_24hr: (Pilot) CCTE's 24-hour Apoptosis Assessment for the High-Throughput Transcriptomics (HTTr) Platform, in MCF-7 cells cultured in DMEM + 10% fetal bovine serum, Harrill Lab (AID 2283983)
How it was run: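 MCF-7 cells in DMEM + 10% FBS, eight-point dilution series, 24 h exposure. Caspase-3/7 activation imaged by high-content imaging with CellEvent Caspase 3/7 Green. Bidirectional curve fitting against DMSO baseline.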

[16] = CCTE_Harrill_HTTr_Apoptosis_PRF_DMEM_6hr: (Pilot) CCTE's 6-hour Apoptosis Assessment for the High-Throughput Transcriptomics (HTTr) Platform, in MCF-7 cells cultured phenol red-free DMEM + 10% charcoal-stripped fetal bovine serum, Harrill Lab (AID 2283984)
How it was run: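 MCF-7 cells in phenol red-free DMEM + 10% charcoal-stripped FBS, eight-point dilution series, 6 h exposure. Caspase-3/7 activation imaged by high-content imaging with CellEvent Caspase 3/7 Green; bidirectional fit versus DMSO baseline.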

[17] = CCTE_Harrill_HTTr_Apoptosis_PRF_DMEM_12hr: (Pilot) CCTE's 12-hour Apoptosis Assessment for the High-Throughput Transcriptomics (HTTr) Platform, in MCF-7 cells cultured in phenol red-free DMEM + 10% charcoal-stripped fetal bovine serum, Harrill Lab (AID 2283985)
How it was run: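 MCF-7 cells in phenol red-free DMEM with 10% charcoal-stripped FBS, eight-point dilution series, 12 h exposure. Caspase-3/7 activation imaged by high content imaging with CellEvent Green reagent; bidirectional fit vs DMSO.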

[18] = CCTE_Harrill_HTTr_Apoptosis_PRF_DMEM_24hr: (Pilot) CCTE's 24-hour Apoptosis Assessment for the High-Throughput Transcriptomics (HTTr) Platform, in MCF-7 cells cultured in phenol red-free DMEM + 10% charcoal-stripped fetal bovine serum, Harrill Lab (AID 2283986)
How it was run: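 MCF-7 cells in phenol red-free DMEM with 10% charcoal-stripped FBS, exposed 24 h across an eight-point dilution series. Caspase-3/7 activation imaged with CellEvent Green by high content imaging; bidirectional fitting against DMSO.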

[19] = target: Ratio of Nucleoli Translocation and Cytoplasm, AR (gene 367) (UniProt P10275); assay: UPITT_HCI_U2OS_AR_TIF2_Nucleoli_Cytoplasm_Ratio_Antagonist: University of Pittsburgh U2OS Androgen Receptor-Transcriptional Intermediary Factor 2 (AR-TIF2) Antagonism High Content Imaging Assay for Ratio of Nucleoli Translocation and Cytoplasm (AID 2283999; active means hit-call score of the fitted dose curve at least 0.9, where 1 is the maximum;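 further: antagonists lower the DHT-driven ratio of nucleolar to cytoplasmic red signal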)
How it was run: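 High-content imaging quantifies the red nucleolar:cytoplasmic fluorescence ratio in U2OS cells with AR-RFP and TIF2-GFP. Final concentrations are 20 uM (screen) or 0.195–50 uM (dose response), analysed against DHT as baseline.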

[20] = target: Ratio of Nucleoli Translocation and Cytoplasm, AR (gene 367) (UniProt P10275); assay: UPITT_HCI_U2OS_AR_TIF2_Nucleoli_Cytoplasm_Ratio_Agonist: University of Pittsburgh U2OS Androgen Receptor-Transcriptional Intermediary Factor 2 (AR-TIF2) Agonism High Content Imaging Assay for Ratio of Nucleoli Translocation and Cytoplasm (AID 2284000; active means hit-call score of the fitted dose curve at least 0.9, where 1 is the maximum;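 further: hits raise the red nucleolar to cytoplasm ratio above vehicle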)
How it was run: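 U2OS cells expressing RFP-tagged human AR and GFP-tagged TIF2; high-content imaging ratio of nucleolar to cytoplasmic red fluorescence, fitted as gain of signal vs DMSO. Single point at 20 uM final (0.2% DMSO); concentration-response 0.195-50 uM final (0.5% DMSO).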

Measured: AC50

Nucleoli Translocation, AR (gene 367), sequence (P10275 whole entry, looked up): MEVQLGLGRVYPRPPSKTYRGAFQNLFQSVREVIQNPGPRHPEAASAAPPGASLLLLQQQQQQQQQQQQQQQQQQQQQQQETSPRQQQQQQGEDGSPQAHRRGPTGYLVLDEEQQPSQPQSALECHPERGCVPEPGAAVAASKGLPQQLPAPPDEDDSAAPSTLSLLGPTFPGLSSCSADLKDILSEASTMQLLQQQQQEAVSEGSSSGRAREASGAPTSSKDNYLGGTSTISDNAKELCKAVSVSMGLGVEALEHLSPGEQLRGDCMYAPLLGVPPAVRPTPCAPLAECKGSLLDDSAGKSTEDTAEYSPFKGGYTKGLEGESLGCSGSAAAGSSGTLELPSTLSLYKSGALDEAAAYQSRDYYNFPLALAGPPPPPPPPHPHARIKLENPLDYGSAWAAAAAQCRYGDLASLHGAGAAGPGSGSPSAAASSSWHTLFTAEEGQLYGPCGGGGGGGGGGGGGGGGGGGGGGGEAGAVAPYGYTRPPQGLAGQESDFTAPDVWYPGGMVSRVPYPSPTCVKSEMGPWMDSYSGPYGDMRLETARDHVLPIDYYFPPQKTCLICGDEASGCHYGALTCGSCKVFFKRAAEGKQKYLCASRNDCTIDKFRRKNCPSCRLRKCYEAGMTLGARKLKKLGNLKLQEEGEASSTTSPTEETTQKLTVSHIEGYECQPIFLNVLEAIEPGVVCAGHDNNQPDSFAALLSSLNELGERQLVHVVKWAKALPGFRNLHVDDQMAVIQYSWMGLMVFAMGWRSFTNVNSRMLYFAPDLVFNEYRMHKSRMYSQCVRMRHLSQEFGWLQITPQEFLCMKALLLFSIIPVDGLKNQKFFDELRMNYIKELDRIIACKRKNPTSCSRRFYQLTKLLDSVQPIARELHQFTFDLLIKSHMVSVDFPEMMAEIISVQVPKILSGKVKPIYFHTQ
Ratio of Nucleoli Translocation and Cytoplasm, AR (gene 367), sequence (P10275 whole entry, looked up): as above

CCC(C)c1cc([N+](=O)[O-])cc([N+](=O)[O-])c1O (centres undefined)
active: [1] 0.329 µM | [2] 16 µM | [4] 2.91 µM
inactive: [3] | [5] | [6] | [7] | [8]

CCSC(=O)N(CC)C1CCCCC1
active: [1] 50 µM | [5] 20 µM | [6] 20 µM
inactive: [2] | [3] | [4] | [7] | [8] | [9]

CC(C)(O)C(=O)Nc1ccc([N+](=O)[O-])c(C(F)(F)F)c1
inactive: [3] | [4] | [7] | [8]
active: [1] 40.9 µM | [2] 50 µM

c1ccc(-c2ccccc2)cc1
inactive: [10] | [11] | [5] | [6] | [7] | [8] | [9]

CCCCCCCCCc1ccc(O)cc1
active: [12] 90.3 µM | [5] 9.9 µM | [6] 9.87 µM
inactive: [7] | [8] | [9]

O=C(O)C(F)(F)C(F)(F)C(F)(F)C(F)(F)C(F)(F)C(F)(F)C(F)(F)C(F)(F)F
inactive: [1] | [2] | [3] | [4] | [7] | [8] | [9]

CCC(C)(c1ccc(O)cc1)c1ccc(O)cc1
active: [1] 16.9 µM | [2] 25.9 µM
not listed: [4] | [10] | [11] | [12] | [19] | [20]
inactive: all other assays above

Nc1ccc(-c2ccc(N)cc2)cc1
inactive: [5] | [6]

CCOC(=O)C(O)(c1ccc(Cl)cc1)c1ccc(Cl)cc1
active: [10] 13.3 µM | [11] 50 µM | [20] 70.3 µM
inactive: [19] | [7] | [8] | [9]

Oc1c(Cl)c(Cl)c(Cl)c(Cl)c1Cl
active: [1] 0.451 µM | [2] 16.2 µM | [4] 6.35 µM
inactive: [3] | [7] | [8] | [9]

C[C@]12CCC(=O)C=C1CC[C@@H]1[C@@H]2CC[C@@]2(C)[C@H]1CC[C@]2(C)O
inactive: [1] | [2] | [3] | [7] | [8] | [9]
